# Rows were chosen to be rich in hits. Some 3.4% of all compounds tested hit in one or more screens of this group.
# GPR151 activ: human GPR151 activation. Q8TDV0. PathHunter beta-arrestin GPR151 cells, luminescence. activation, % at 11.2 µM. 1% of 650,000 active; in the data active = activation above about 4.9%;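 also: 0% = median of compound wells and 100% = cells with positive control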
# MITF inh: blocks human microphthalmia-associated transcription factor | O75030 | AlphaScreen MITF homodimerization, bead proximity signal | inhibition, % at 2.6 µM | 0.91% of 650,000 active | AID 1259374; in the data active = inhibition above about 50%;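 also: 0% = vehicle wells with protein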
# FBW7 act: activators of human E3 ligase FBW7; AID 1259310; 0.13% of 650,000 active; normalized activity (activation), % at 26.1 µM; AlphaScreen FBW7–phospho-cyclin E peptide binding, activator screen; Q969H0; in the data active = normalized activity above about 1.9%;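 also: purified mutant Fbw7 with reduced substrate affinity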
# TEAD-YAP inh: TEAD-YAP interaction inhibition. 1.4% of 640,000 active. HEK-TIYL cells, TEAD-Gal4/YAP UAS-luciferase luminescence. inhibition, % at 9.12 µM; in the data active = inhibition above about 32%;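 also: 0% = median of test compound wells and 100% = reference inhibitor wells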
# MITF inh conf: confirmation of human MITF inhibitors; shares compounds with MITF inh; AlphaScreen MITF homodimerization, biotin/His-MITF beads; 16% of 4,700 active; inhibition, % at 2.6 µM;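 active = inhibition above a cutoff derived from the DMSO control wells, cut at about 28% in these data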;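 also: 0% = MITF dimer wells with DMSO only; inhibitors lower the bead chemiluminescence by keeping MITF from dimerizing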
# AlphaScreen DR: AlphaScreen optical interference, dose response counter-screen | shares compounds with MITF inh | AlphaScreen optical interference counterscreen, cell-free | IC50, µM | 6% of 480 active | AID 1259373; call rule not given here
# AS interf ctr: optically interferes with AlphaScreen signal | 7.6% of 4,700 active | shares compounds with MITF inh | AID 1259376 | inhibition, % at 2.6 µM | LysRS AlphaScreen counterscreen, signal interference, triplicate;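 active = inhibition above a cutoff derived from the DMSO control wells, cut at about 30% in these data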
# GPR151 confirm: confirmation of human GPR151 activators | shares compounds with GPR151 activ | 6,700 tested, under 10 active | GPR151 PathHunter beta-arrestin cells, luminescence, 90 min; % of EA-reagent control over plate median | activation, % at 11.2 µM;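 active = mean percent activation across replicates above the confirmation screen cutoff of 4.91%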
# GPR119 ag: GPR119 activation, counter-screen for GPR151 activators; shares compounds with GPR151 activ; GPR119 PathHunter beta-arrestin cells, luminescence, 90 min; 0 = compound-well median, 100 = enzyme-acceptor control; activation, % at 11.2 µM; 0.3% of 6,700 active;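 active = mean percent activation in the counterscreen above 29.09%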;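 also: counterscreen on off-target GPR119 to flag nonselective hits from the GPR151 activator screen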
# Target sequence (Q8TDV5 whole entry, looked up): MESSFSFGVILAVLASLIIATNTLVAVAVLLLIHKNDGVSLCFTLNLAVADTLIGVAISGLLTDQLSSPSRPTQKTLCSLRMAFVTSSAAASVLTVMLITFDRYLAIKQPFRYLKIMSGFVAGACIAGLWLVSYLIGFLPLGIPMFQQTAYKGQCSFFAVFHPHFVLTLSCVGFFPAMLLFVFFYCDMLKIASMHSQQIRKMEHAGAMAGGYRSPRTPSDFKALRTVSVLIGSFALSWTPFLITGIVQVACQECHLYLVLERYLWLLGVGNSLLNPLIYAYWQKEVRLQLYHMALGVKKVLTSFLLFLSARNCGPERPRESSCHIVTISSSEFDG
# Starred values were filed as active, the others as inactive; . = not tested or not shown.
SMILES,GPR151 activ,MITF inh,FBW7 act,TEAD-YAP inh,GPR151 confirm,GPR119 ag,others
CCc1cc(OCCN2CCN(CC)CC2)ccc1Cl,7.0*,70*,0,-1,-1,-9,MITF inh conf=8;AS interf ctr=17
O=C(COc1ccccc1Cl)NC1CCCCCC1,4.9*,-14,0,-53,1,5,
CNC(=O)c1c(NC(=O)c2ccccc2F)sc2c1CCCC2,-1,2,0,-5,.,.,
COCc1c(C(=O)N/N=C/c2ccccc2Cl)nnn1-c1nonc1N,1,6,0,-5,.,.,
CCc1ccc(-n2c(C)nc3cc(C(=O)NCCc4ccc(OC)c(OC)c4)ccc32)cc1,5.1*,-5,0,8,-1,-10,
CC1=C(C(=O)OC2CCCC2)C(c2cccc(OCc3ccccc3)c2)C2=C(CCCC2=O)N1 (stereo not drawn),-2,7,0,2,.,.,
CC1CCCC(NC(=O)C2N(Cc3ccc(Cl)cc3)C(=O)C3C(C(=O)Nc4ccc(Cl)cc4)C4C=CC32O4)C1C (stereo not drawn),0,4,0,-3,.,.,
COc1cccc(OCCOCC(O)CN2C(C)CCCC2C)c1 (stereo not drawn),-2,11,0,-5,.,.,
COc1ccccc1/C=C/CN1CCN(Cc2ccc3c(c2)OCO3)CC1,6.1*,69*,0,-3,0,-8,MITF inh conf=-1;AS interf ctr=1
O=C(C[n+]1ccc2ccccc2c1)c1ccc2c(c1)OCCO2,0,0,0,-16,.,.,
CCOc1ccccc1CN1CCC(N2CCCC2)CC1,9.2*,56*,0,0,-1,-10,MITF inh conf=-11;AS interf ctr=-7
CCc1ccc(S(=O)(=O)NCCCCN2CCOC(c3ccccc3)C2)s1 (stereo not drawn),1,11,1,-1,.,.,
O=C(NCc1ccco1)/C(=C/c1ccccc1)NC(=O)c1cccc(Br)c1,5.2*,-5,0,8,-1,-10,
COc1cc(OC)c(C(=O)OC2CCCC2=O)cc1OC (stereo not drawn),5.2*,76*,0,5,1,2,MITF inh conf=67*;AlphaScreen DR=>7;AS interf ctr=6
O=C(OCc1ccccc1)/C(=C/c1c[nH]c2ccccc12)[N+](=O)[O-],5.5*,13,0,8,-1,-2,
Cc1cc(C)cc(OCCCCn2cncn2)c1,0,61*,0,0,.,.,MITF inh conf=1;AS interf ctr=5
Brc1cccc(-c2nnc(CN3CCN(Cc4ccccc4)CC3)o2)c1,6.0*,2,0,-1,0,-4,
Cn1cnc(-c2ccc3cnc(Nc4ccc(-n5cnc(N6CCOCC6)n5)cc4)nc3c2)n1,1,30,1,1,.,.,
COc1ccc(OC)c(CN2CCN(Cc3ccc(C)cc3)CC2)c1,5.5*,83*,0,-3,-1,-19,MITF inh conf=1;AS interf ctr=7
CN1CC[C@H](Oc2ccc(C(=O)Nc3ccc4[nH]ncc4c3)cn2)C1,1,6,0,16,.,.,
COC(=O)c1ccc(NC(=O)CSc2nnc(NC(C)=O)s2)cc1,6.4*,-14,0,5,0,0,
C(=C\c1ccco1)/CN1CCOc2ccc(CN3CCN(Cc4ccccn4)CC3)cc2C1,2,8,0,-2,.,.,
CCOC(=O)N1CCN(C(=O)C2CCN(C/C(C)=C/c3ccccc3)CC2)CC1,6.6*,58*,0,2,0,7,MITF inh conf=11;AS interf ctr=12
CCc1cc(OCCCCN2CCNCC2)ccc1Cl,6.4*,54*,0,-15,0,5,MITF inh conf=2;AS interf ctr=-1
CNC(=O)C1=C(C)NC(=S)NC1c1ccccc1OC (stereo not drawn),9.5*,2,0,2,-1,-13,
SMILES,GPR151 activ,MITF inh,FBW7 act,TEAD-YAP inh,GPR151 confirm,GPR119 ag,others
CCOC(=O)N1CC(=O)Nc2ccccc2S1(=O)=O,11*,66*,1,1,0,10,MITF inh conf=17;AS interf ctr=17
Cc1cc(C)c(S(=O)(=O)N(CC(=O)NCc2cccnc2)C2CCCCC2)c(C)c1,1,-6,0,-4,.,.,
COc1ccccc1CC(=O)N1CC[C@@H]2[C@H](CCCN2C(=O)c2occc2C)C1,7.3*,52*,0,6,0,7,MITF inh conf=-6;AS interf ctr=0
Oc1ccc([C@H]2Oc3cc(O)cc(O)c3C[C@H]2O)cc1,-1,28,0,-3,.,.,
CCc1cccc(OCC(=O)Nc2ccccc2C(N)=O)c1,10*,0,0,-22,-1,7,
O=C(Nc1ccc2c(c1)CN(Cc1cnc(-c3ccccc3)s1)CC2)C1CCCO1 (stereo not drawn),5.2*,-13,0,3,0,2,
CC1(C)CC(=O)C2=C(C1)Nc1cc(C(=O)c3ccccc3)ccc1NC2c1cccnc1 (stereo not drawn),-1,8,0,-3,.,.,
OC(CN1C2=NCCCN2c2ccccc21)c1ccc2c(c1)OCO2 (stereo not drawn),0,5,0,3,.,.,
Cc1oc(C)c(S(=O)(=O)NC(C)C)c1C(=O)NCc1ccco1,7.1*,-2,0,2,2,1,
O=[N+]([O-])c1ccccc1/C=N/NS(=O)(=O)c1ccc(Cl)cc1,14*,21,0,-4,0,10,
O=C(CCN1C(=O)/C(=C\c2cccs2)SC1=S)N1CCCC1,6.0*,5,-1,21,-1,-8,
O=C(Nc1noc2ccccc12)c1cccc(F)c1,-4,-4,0,-17,.,.,
COc1ccc(CNC(=O)CSc2nnc(NC(=O)c3ccccc3Cl)s2)cc1,6.3*,-4,0,-26,1,-4,
COc1ccc(N2C(=O)C(CC(=O)Nc3ccc(F)cc3)N(CCc3ccc(Cl)cc3)C2=S)cc1 (stereo not drawn),3,12,0,-1,.,.,
CCOC(=O)c1sc(NC(=O)CN2C[C@@H](C)N(Cc3ccco3)C[C@H]2C)nc1C,0,13,0,-3,.,.,
CCN1CC=C2C(C#N)=C(N)C(C#N)(C#N)C(c3c(OC)ccc4ccccc34)C2C1 (stereo not drawn),5.6*,9,0,-8,-1,-12,
Clc1ccc(OCCCn2cncn2)cc1Cl,2,63*,0,6,.,.,MITF inh conf=14;AS interf ctr=7
COc1ccc2c(=O)c(-c3ccc4c(c3)OCCCO4)coc2c1,-1,18,0,-23,.,.,
CCCCCc1ccc(-c2ccc(C(=O)Oc3ccc4ccccc4c3)cc2)nc1,0,0,0,-4,.,.,
